# TIM10 inh: growth inhibitors of isogenic TIM10 control yeast, primary screen, counter-screen for tim10-1 yeast inhibitor project, luminescence, uHTS; S. cerevisiae TIM10 strain growth, BacTiter-Glo luminescence, 24 h; inhibition, % at 10 µM; 330,000 tested, 1.4% active;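 active = inhibition of 40% or more at the single tested concentration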;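 also: wild-type TIM10 isogenic control strain grown at permissive 25 °C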
# tim23-1 inh: growth inhibitors of tim23-1 mutant yeast, primary screen, luminescence, uHTS; AID 463212, 2010; 330,000 tested, 1.3% active; inhibition, % at 20 µM; S. cerevisiae tim23-1 growth, BacTiter-Glo luminescence, 24 h;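 active = growth inhibition of the mutant yeast at or above 50%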;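 also: temperature-sensitive mutant grown at 25 °C; plate controls were DMSO-treated mutant yeast for no effect and medium wells lacking yeast for full effect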
# NALP1 inh: NALP1 inflammasome inhibitors in reconstituted yeast, colorimetric, S. cerevisiae, triplicate retest; S. cerevisiae NALP1/ASC/caspase-1 growth, X-gal OD620, 72 h; inhibition, % at 10 µM; 280,000 tested, 0.61% active; in the data active = inhibition mostly above about 24%, no sharp cut-off; inactive = mostly below about 32%
# tim10-1 inh: growth inhibitors of tim10-1 mutant yeast, primary screen, luminescence, uHTS | S. cerevisiae tim10-1 ts strain growth, BacTiter-Glo, 24 h | inhibition, % at 20 µM | 330,000 tested, 2.2% active;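 active = inhibition of at least 40%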;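 also: mutant grown at 25 °C; 0% = DMSO wells with yeast and 100% = wells holding no yeast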
# NLRP3 yeast inh: NALP3 inflammasome inhibitors in reconstituted yeast, primary screen, luminescence, uHTS. Yeast reconstituted NLRP3/ASC/caspase-1, beta-gal luminescence, 24 h. 330,000 tested, 0.39% active. inhibition, % at 10 µM;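 active = inhibition of 50% or more; inactive = inhibition below 50%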;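 also: plate controls were induced DMSO wells for no effect and uninduced yeast grown without galactose for full effect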
# tim10-1 confirm: growth inhibitors of tim10-1 mutant yeast, confirmation, single concentration, luminescence, S. cerevisiae; shares compounds with tim10-1 inh; S. cerevisiae tim10-1 ts strain growth, BacTiter-Glo, 24 h; inhibition, % at 20 µM; 7,400 tested, 56% active; AID 463213, 2010;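 active = inhibition of yeast growth at or above a set limit in either of two repeat tests at 20 µM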;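 also: tim10-1 mutant grown at permissive 25 °C to find synthetic lethal compounds; 0% = DMSO yeast wells and 100% = medium wells without yeast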
# The depositor's hits bear a star; / = not tested or not shown. In the library only some 4% were active in any assay of this set; here they are far more common.
SMILES,TIM10 inh,tim23-1 inh,NALP1 inh,tim10-1 inh,NLRP3 yeast inh,tim10-1 confirm
CCOC(=O)c1ccc(S(=O)(=O)N2CCN(CC(=O)NC(=O)NC3CCCCC3)CC2)cc1,16,11,15,44*,-6,28
O=C(COC(=O)c1cc(Cl)ccc1[N+](=O)[O-])NCc1ccc(Cl)cc1Cl,17,32,-1,21,-5,/
Cc1ccccc1Nc1nc(-c2cccnc2)nc2ccccc12,-13,45,3,43*,21,19
CN1CCN(C(CNC(=O)C(=O)Nc2ccc3c(c2)OCO3)c2ccc(F)cc2)CC1 (centres undefined),0,-1,/,-20,12,/
CCCc1cc(C(=O)NNC(=S)NCc2ccccc2)cs1,34,17,20,44*,15,29
Cc1cccc(N2C(=O)CN(Cc3cccs3)C2=S)c1,33,45,3,42*,14,25
CC(NC(=O)c1ccco1)C(c1cccs1)N1CCN(c2ccc(F)cc2)CC1 (centres undefined),5,34,8,47*,-4,18
Cc1noc2ncnc(Sc3c(Cl)cccc3Cl)c12,23,5,-8,25,-16,/
Cc1cc(/C=N/n2cnnc2)c(C)n1-c1ccc(OCc2ccccc2F)cc1,39,36,33,46*,10,-3
CCOC(=O)CC1=CC(C)(CC(=O)OCC)C(C#N)(C#N)C(N)=C1C#N (centres undefined),17,20,27,17,18,/
N#Cc1ccccc1NC(=O)C1SC(=Nc2ccccc2)C(C(=O)Nc2ccc(Cl)cc2)=C1N (centres undefined),30,26,-5,43*,19,29
OCCNc1ncnc2c1sc1nc(N3CCOCC3)c3c(c12)CCC3,18,35,5,49*,6,25
COc1ccc(N2C(=O)C(Cl)=C(N3CCCC(C)C3)C2=O)cc1 (centres undefined),28,32,8,42*,7,29
C/C(=N\Nc1nc(-c2ccccc2)cs1)c1cccs1,18,22,16,28,9,/
Cc1ccc(S(=O)(=O)N2CCCCC2)cc1C(=O)N1CCCCCC1,12,22,/,-3,19,/
CC(=O)Oc1ccc2c(=O)c(Oc3ccccc3[N+](=O)[O-])coc2c1,8,11,6,21,17,/
[S-]c1nnc(-c2ccc(Br)cc2)n1-c1ccccc1.[Zn+2],3,14,-6,3,16,/
O=C(OCCOCCN=C1NS(=O)(=O)c2ccccc21)c1ccc(F)cc1,15,-1,11,-23,-1,/
CCn1c(COC(=O)CNC(=O)c2ccccc2F)nc2cc(S(=O)(=O)N(C)C)ccc21,3,-11,/,-18,12,/
COC(=O)c1c(NC(=O)CCNCc2ccco2)sc2c1CCC2,3,17,1,12,29,/
CN(C)c1nc(NCc2ccccc2)nc(N/N=C/c2ccc3c(c2)OCO3)n1,13,39,6,41*,39,25
O=C(OCCOc1cccc(Cl)c1)C1CCN(S(=O)(=O)c2ccccc2)CC1,9,38,16,44*,10,25
CC1=NN(c2ccccc2)C(=O)/C1=C/c1cccc(C)c1,20,35,12,14,6,/
CN1CCN(Cc2cc(COCc3ccccc3)c3cccnc3c2O)CC1,9,10,9,47*,30,25
COc1ccc(/C=C/C(=O)NCc2cn(C)nc2C)cc1COc1ccc(Br)cc1,19,23,4,40*,-5,11
SMILES,TIM10 inh,tim23-1 inh,NALP1 inh,tim10-1 inh,NLRP3 yeast inh,tim10-1 confirm
O=C(CC1C(=O)NCCN1Cc1cccc(Oc2ccccc2)c1)NCCc1cscn1 (centres undefined),16,20,-8,42*,-3,28
Fc1cccc(NC(=S)NNc2c3ccccc3nc3ccccc23)c1,/,/,12,/,/,/
CC(C)c1ccc(NC(=O)c2cc(S(=O)(=O)NCC3COc4ccccc4O3)ccc2F)cc1 (centres undefined),38,34,35,43*,3,43*
N/C(=N\OC(=O)CCCOc1ccccc1)c1cccc([N+](=O)[O-])c1,26,32,0,55*,21,46*
CN(C)c1nc(-c2cccnc2)nc(-c2ccccc2)c1C#N,/,/,13,/,/,/
N#Cc1cn(Cc2cccc(Cl)c2)c2ccccc12,-2,31,20,27,33,/
C=C(C)C(=O)NNc1ccccc1,8,48,27*,41*,9,37*
O=C(COC(=O)CNC(=O)c1ccccc1Cl)Nc1cc(C(F)(F)F)ccc1Cl,4,16,/,7,13,/
COc1ccc(S(=O)(=O)Nc2ccccc2C(=O)NCc2cccnc2)cc1,15,2,18,14,-5,/
COc1ccc(C/C(=N\OC(C)=O)c2ccc(OC)cc2)cc1,7,26,12,46*,5,45*
Cc1nn(Cc2ccccc2)c(Cl)c1C(=O)OCC#N,8,17,10,-12,30,/
COc1cc(C2C(C#N)=C(N)OC3=C2C(=O)CC(C)(C)C3)cc([N+](=O)[O-])c1O (centres undefined),5,15,-7,-4,-43,/
O=[N+]([O-])c1ccc(Nc2ccc(Cl)cc2)nc1,11,42,-6,59*,-14,42*
CSc1nc(-c2ccc(C)cc2)nc(N)c1C#N,10,9,4,-6,-9,/
Cc1ccc(Sc2ncnc3onc(C)c23)cc1,6,32,-9,41*,43,21
S=c1[nH]nc(-c2ccccc2)n1/N=C/C=C/c1ccco1,15,36,13,37,7,/
Cc1cc(C)c(OCC(=O)Nc2ccc(S(=O)(=O)N3CCCC3)cc2)c(C)c1,27,43,/,41*,16,39*
COc1cnc(-c2ccccn2)nc1Sc1ccc(F)cc1,20,41,0,41*,31,34*
Cc1nnc(Nc2ccc(F)cc2)c2ccccc12,10,6,11,12,14,/
CCOc1ccc(OCCC(=O)OCC(=O)Nc2cc(OCC)c(N3CCOCC3)cc2OCC)cc1,28,49,/,46*,19,31
Cc1c(C(=O)C(=O)N2CCCc3ccccc32)c2ccccc2n1C,16,29,2,43*,-2,24
COC(=O)CSc1nc2ccccn2c(=O)c1C=O,10,8,13,16,7,/
